“And” between values parts separate entries of the source, which are not always exact repeats. Identical values can stand only once. About 2,000 (36%) of roughly 5,500 compounds were called active. Not shown: some 18% with an inconclusive outcome. Cut-off read from the data, not from the text of the source: active = normalized growth mostly below about 0.91 (no sharp cut-off); inconclusive = no clear call, values can overlap the other calls; inactive = mostly above about 0.92. This is one part of the list.
Test: chemical genetic growth profiling, strain panel (AID 1159580);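 note: tested at 20 µM; growth read once vehicle control cultures reached saturation at 30 °C; 1 = growth at the plate median or of vehicle wells; lower values mean less growth of the strain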
Settings: S. cerevisiae deletion strains, growth OD

Measured: normalized growth

COC(=O)C[C@H]1C2(C)CC34OC5(C)O[C@@]6([C@H](OC(C)=O)C(OC(C)=O)[C@]7(C)C(/C(=C(/O)C(C)C)C(=O)O[C@H]7c7ccoc7)[C@@]6(O5)[C@H](OC(C)=O)[C@@]3(O)C2OC(=O)C(C)C)[C@]14C (stereo partly drawn)
inactive: locus YAL021C, strain ccr4, active compounds read low 1.01 | locus YAL026C, strain drs2, active compounds read low 0.995 | locus YAL030W, strain snc1, active compounds read low 0.997 | locus YBL061C, strain skt5, active compounds read low 1.01 | locus YBR009C, strain hhf1, active compounds read low 1.01 | locus YBR021W, strain FUR4, active compounds read low 1.06 | locus YBR023C, strain chs3, active compounds read low 1 | locus YBR171W, strain sec66, active compounds read low 0.994 | locus YBR229C, strain ROT2, active compounds read low 0.955 | locus YBR231C, strain swc5, active compounds read low 1 | locus YBR279W, strain paf1, active compounds read low 0.996 | locus YCL011C, strain gbp2, active compounds read low 0.989 | locus YCL016C, strain dcc1, active compounds read low 1.02 | locus YCL029C, strain bik1, active compounds read low 1.01 | locus YCL061C, strain MRC1, active compounds read low 1 | locus YCL069W, strain vba3, active compounds read low 0.998 | locus YCR088W, strain abp1, active compounds read low 0.992 | locus YDL005C, strain med2, active compounds read low 0.982 | locus YDL035C, strain GPR1, active compounds read low 0.976 | locus YDL040C, strain nat1, active compounds read low 0.978 | locus YDL074C, strain BRE1, active compounds read low 0.986 | locus YDL101C, strain DUN1, active compounds read low 1 | locus YDL134C, strain PPH21, active compounds read low 1.02 | locus YDL185W, strain tfp1, active compounds read low 0.956 | locus YDL192W, strain arf1, active compounds read low 0.986 | locus YDR001C, strain nth1, active compounds read low 1 | locus YDR069C, strain doa4, active compounds read low 1 | locus YDR101C, strain arx1, active compounds read low 1 | locus YDR137W, strain rgp1, active compounds read low 0.953 | locus YDR159W, strain sac3, active compounds read low 0.975 | locus YDR162C, strain NBP2, active compounds read low 0.973 | locus YDR195W, strain ref2 0.959 | locus YDR297W, strain sur2, active compounds read low 1.02 | locus YDR318W, strain mcm21, active compounds read low 0.994 | locus YDR334W, strain swr1, active compounds read low 0.991 | locus YDR335W, strain msn5, active compounds read low 0.993 | locus YDR388W, active compounds read low 0.994 | locus YDR392W, strain spt3, active compounds read low 1.05 | locus YDR502C, strain sam2, active compounds read low 1.03 | locus YEL003W, strain gim4, active compounds read low 0.995 | locus YEL037C, strain rad23, active compounds read low 0.997 | locus YEL061C, strain CIN8 (second series), active compounds read low 0.994 | locus YEL061C, strain CIN8, active compounds read low 1 | locus YER015W, strain faa2, active compounds read low 1.01 | locus YER016W, strain bim1, active compounds read low 0.981 | locus YER110C, active compounds read low 0.992 | locus YER111C, strain swi4, active compounds read low 0.985 | locus YER155C, strain BEM2 (second series), active compounds read low 1.01 | locus YER155C, strain BEM2, active compounds read low 1.01 | locus YER167W, strain BCK2, active compounds read low 0.99 | locus YFR010W, strain ubp6, active compounds read low 0.982 | locus YGL078C, strain dbp3, active compounds read low 0.98 | locus YGL086W, strain mad1, active compounds read low 1.01 | locus YGL167C, strain pmr1, active compounds read low 0.995 | locus YGL173C, strain kem1, active compounds read low 0.997 | locus YGL227W, strain vid30, active compounds read low 0.987 | locus YGL240W, strain doc1, active compounds read low 0.975 | locus YGL248W, strain PDE1, active compounds read low 0.997 | locus YGL253W, strain hxk2, active compounds read low 0.975 | locus YGR078C, strain PAC10, active compounds read low 1 | locus YGR135W, strain pre9, active compounds read low 1.06 | locus YGR252W, strain gcn5, active compounds read low 1.04 | locus YHR013C, strain ard1, active compounds read low 1 | locus YHR027C, strain rpn1, active compounds read low 1.02 | locus YHR030C, strain SLT2, active compounds read low 0.947 | locus YHR079C, strain IRE1 (second series), active compounds read low 0.997 | locus YHR079C, strain IRE1, active compounds read low 0.983 | locus YHR094C, strain hxt1, active compounds read low 0.998 | locus YHR129C, strain ARP1, active compounds read low 1 | locus YHR142W, strain chs7, active compounds read low 1 | locus YHR200W, strain rpn10, active compounds read low 0.996 | locus YIL066C, strain RNR3, active compounds read low 0.963 | locus YIL073C, strain SPO22, active compounds read low 0.966 | locus YIL125W, strain kgd1, active compounds read low 1 | locus YIR030C, strain dcg1, active compounds read low 1 | locus YJL092W, strain hpr5, active compounds read low 0.997 | locus YJL095W, strain BCK1 (second series), active compounds read low 1 | locus YJL095W, strain BCK1, active compounds read low 1.02 and 0.966 | locus YJL115W, strain asf1, active compounds read low 0.989 | locus YJL129C, strain trk1, active compounds read low 0.975 | locus YJL134W, strain LCB3, active compounds read low 0.994 | locus YJL154C, strain vps35, active compounds read low 1 | locus YJL164C, strain tpk1, active compounds read low 1.01 | locus YJL166W, strain qcr8, active compounds read low 0.983 | locus YJL168C, strain set2, active compounds read low 1.01 | locus YJL187C, strain SWE1 (second series), active compounds read low 1.01 | locus YJL187C, strain SWE1, active compounds read low 1.01 | locus YJR066W, strain TOR1, active compounds read low 0.928 | locus YJR075W, strain HOC1, active compounds read low 1.02 | locus YKL009W, strain mrt4, active compounds read low 0.979 | locus YKL068W, active compounds read low 0.986 | locus YKL160W, strain elf1, active compounds read low 1.01 | locus YKR001C, strain vps1, active compounds read low 1 | locus YKR026C, strain gcn3, active compounds read low 0.995 | locus YKR091W, strain srl3, active compounds read low 0.996 | locus YLL001W, strain dnm1, active compounds read low 1.02 | locus YLL026W, active compounds read low 0.987 | locus YLL041C, strain sdh2, active compounds read low 0.988 | locus YLR027C, strain aat2, active compounds read low 1 | locus YLR039C, strain RIC1, active compounds read low 0.863 | locus YLR058C, strain SHM2, active compounds read low 0.987 | locus YLR102C, strain apc9, active compounds read low 1 | locus YLR113W, strain HOG1, active compounds read low 1.01 | locus YLR221C, strain rsa3, active compounds read low 0.992 | locus YLR258W, strain gsy2, active compounds read low 1.01 | locus YLR262C, strain YPT6 (second series), active compounds read low 0.924 | locus YLR268W, strain sec22, active compounds read low 0.986 | locus YLR320W, strain mms22, active compounds read low 0.988 | locus YLR342W, strain FKS1, active compounds read low 0.996 | locus YLR357W, strain rsc2, active compounds read low 0.997 | locus YLR370C, strain arc18, active compounds read low 0.99 | locus YLR371W, strain rom2, active compounds read low 0.99 | locus YLR384C, strain iki3, active compounds read low 0.994 | locus YLR418C, strain cdc73, active compounds read low 1.07 | locus YML016C, strain PPZ1, active compounds read low 0.995 | locus YML032C, strain rad52, active compounds read low 0.982 | locus YML120C, strain ndi1, active compounds read low 0.995 | locus YML124C, strain tub3, active compounds read low 1.01 | locus YMR058W, strain fet3, active compounds read low 1.01 | locus YMR078C, strain ctf18, active compounds read low 0.998 | locus YMR125W, strain sto1, active compounds read low 1.01 | locus YMR129W, active compounds read low 0.997 | locus YMR205C, strain PFK2, active compounds read low 0.992 | locus YMR223W, strain ubp8, active compounds read low 1.02 | locus YMR231W, strain pep5, active compounds read low 0.957 | locus YMR263W, strain SAP30, active compounds read low 0.992 | locus YMR307W, strain GAS1, active compounds read low 0.926 | locus YNL067W, strain RPL9B, active compounds read low 1.02 | locus YNL071W, strain lat1, active compounds read low 0.998 | locus YNL153C, strain GIM3, active compounds read low 1.02 | locus YNL183C, strain NPR1, active compounds read low 0.954 | locus YNL209W, strain ssb2, active compounds read low 0.994 | locus YNL233W, strain BNI4, active compounds read low 1.04 | locus YNL248C, strain rpa49, active compounds read low 0.989 | locus YNL250W, strain rad50, active compounds read low 0.987 | locus YNL271C, strain bni1, active compounds read low 0.999 | locus YNL298W, strain CLA4, active compounds read low 0.994 | locus YNL307C, strain MCK1, active compounds read low 1.01 | locus YNL322C, strain KRE1 (second series), active compounds read low 0.982 | locus YNR049C, strain mso1, active compounds read low 0.994 | locus YNR052C, strain pop2, active compounds read low 1.02 | locus YOL012C, strain htz1 1.3 | locus YOL147C, strain pex11, active compounds read low 1.01 | locus YOR001W, strain rrp6, active compounds read low 0.947 | locus YOR061W, strain CKA2, active compounds read low 0.962 | locus YOR069W, strain VPS5, active compounds read low 1 | locus YOR070C, strain gyp1, active compounds read low 0.987 | locus YOR080W, strain dia2, active compounds read low 0.977 | locus YOR083W, strain WHI5, active compounds read low 1.02 | locus YOR106W, strain vam3, active compounds read low 1.01 | locus YOR136W, strain idh2, active compounds read low 1 | locus YOR144C, strain elg1, active compounds read low 1 | locus YOR184W, strain ser1, active compounds read low 0.987 | locus YOR231W, strain MKK1, active compounds read low 0.981 | locus YOR265W, strain rbl2, active compounds read low 0.994 | locus YOR270C, strain vph1, active compounds read low 0.87 | locus YOR290C, strain snf2, active compounds read low 0.979 | locus YOR316C, strain cot1, active compounds read low 1.01 | locus YPL051W, strain arl3, active compounds read low 0.999 | locus YPL078C, strain atp4, active compounds read low 1.01 | locus YPL106C, strain sse1, active compounds read low 1.06 | locus YPL240C, strain hsp82, active compounds read low 0.99 | locus YPL256C, strain CLN2, active compounds read low 0.98 | locus YPR119W, strain clb2, active compounds read low 0.997 | locus YPR141C, strain kar3, active compounds read low 0.969 | locus YPR163C, strain tif3, active compounds read low 1.01 | locus YPR167C, strain met16, active compounds read low 0.993 | strain wtn01, active compounds read low 1

Reference: PubChem BioAssay AID1159580 (chemical genetic matrix, 2015)
